# This is a sample that favours compounds with a hit; in the whole collection about 3.1% have one here.
# A549 viability – A549 cytotoxicity, counter-screen for Nrf2 inhibitors. A549 ARE-Fluc cells, CellTiter-Fluor viability, 18-24 h. Potency, µM (doses to about 46 µM), inactives show at the top dose activity change, negative = cytotoxicity, usual class: inhibitors. 390,000 compounds, 0.16% hits; also: % is scaled to controls: 0 for no effect and ±100 for the full control effect
#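 Cytotoxicity counterscreen: CellTiter-Fluor fluorescence was measured in A549 ARE_Fluc cells after 18-24 h of compound exposure in a concentration series. The subsequent BugLite luminescent read reports ARE-luciferase activity.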
# rTrxR1 inhibitor – rat TrxR1 inhibition; Potency, µM (series often up to 114 µM), for the others: top-dose activity change, negative = inhibition, usual class: inhibitors; O89049; 390,000 compounds, 1% hits; recombinant rTrxR1, NADPH fluorescence consumption, selenite substrate; also: % is scaled to controls: 0 for no effect and ±100 for the full control effect; nearly all actives have a fitted effect of over 65% in size
#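 Rat TrxR1 (90 nM in the dispensed reagent) was pre-reduced with 400 uM NADPH for 5 min at room temperature, then incubated with compound for 15 min. After 400 uM selenite was added, NADPH fluorescence (Ex 340/Em 450 nm) was followed for 8 min.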
# Mito fusion yeast – inhibitors of mitochondrial division or activators of mitochondrial fusion | AID 485298 | 320,000 compounds, 0.23% hits | Potency, µM (top dose mostly 46.1 µM), for inactives: at the top dose growth rescue (activation), hits mostly activators | S. cerevisiae fusion-defective mutant growth rescue, CellTiterGlo 48 h; also: % of control where 0% means no effect; nearly all actives have a fitted effect of over 45% in size
#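 Luminescent cell viability in 1536-well qHTS format served as the measure of rescued growth in ts fusion-mutant S. cerevisiae cultured on non-fermentable YPEG for 48 hours at 37C.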
# Nrf2 inh – inhibitors of Nrf2 signaling; A549 ARE-Fluc reporter, luciferase luminescence, 18-24 h; Potency, µM (doses to about 46 µM), for inactives: at the top dose activity change, negative = inhibition, hits mostly inhibitors; 360,000 compounds, 2.1% hits; AID 504444; also: % is scaled to controls: 0 for no effect and ±100 for the full control effect; nearly all actives have a fitted effect of over 60% in size
#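 A549 ARE_Fluc cells (5000/well, 5% FBS OPTI-MEM) pre-incubated 2 h, then treated with compounds 18-24 h at 37C/5% CO2 in concentration-response. CellTiter-Fluor viability read first; BugLite luciferase luminescence after 15 min at room temperature gives Nrf2 activity.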
# TrxR1 substrate – substrates of rat thioredoxin reductase 1. purified TrxR1 substrate turnover, NADPH consumption readout. Potency, µM (highest dose often 114 µM), inactives show at the highest dose activity change, negative = substrate turnover. 390,000 compounds, 0.01% hits. AID 588456; also: % is scaled to controls: 0 for no effect and ±100 for the full control effect; nearly all actives have a fitted effect of over 50% in size
#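 Rat TrxR1, dispensed at 90 nM, was prereduced with 400 uM NADPH (final) for 5 min at ~22 deg C, then incubated with compound 15 min before 400 uM selenite. A first-read NADPH fluorescence drop versus no-compound background flagged substrates.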
# IDH1 R132H inh – human IDH1 R132H inhibition; O75874; Potency, µM (doses to about 76.6 µM), for inactives: top-dose activity change, negative = inhibition, actives largely listed as inhibitors; 390,000 compounds, 0.093% hits; IDH1-R132H enzyme, NADPH consumption, diaphorase/resazurin fluorescence; also: % is scaled to controls: 0 for no effect and ±100 for the full control effect; nearly all actives have a fitted effect of over 65% in size
# Target sequence (O75874 whole entry R132H, stated change not applied): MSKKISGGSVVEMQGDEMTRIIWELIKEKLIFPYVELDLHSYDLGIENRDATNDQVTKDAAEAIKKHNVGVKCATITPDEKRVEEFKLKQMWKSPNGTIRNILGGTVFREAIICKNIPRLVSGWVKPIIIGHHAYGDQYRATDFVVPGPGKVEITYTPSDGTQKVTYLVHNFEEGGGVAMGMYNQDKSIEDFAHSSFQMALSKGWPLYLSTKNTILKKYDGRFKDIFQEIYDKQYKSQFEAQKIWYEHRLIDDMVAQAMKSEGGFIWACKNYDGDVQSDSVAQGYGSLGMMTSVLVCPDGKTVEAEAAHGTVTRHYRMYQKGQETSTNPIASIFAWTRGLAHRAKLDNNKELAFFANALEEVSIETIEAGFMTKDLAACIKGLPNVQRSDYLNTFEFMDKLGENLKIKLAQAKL
#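 IDH1-R132H (0.5 ug/mL) preincubated 30 min with compound, then NADPH (0.016 mM) and alpha-KG (2 mM) added; 80 min at RT, pH 7.5. Remaining NADPH coupled via diaphorase/resazurin to fluorescence (540/590 nm); concentration-response curves normalized to no-enzyme control.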
# * marks the source's active call; other numbers are inactive results; ? = inconclusive; . = not tested or not shown; ! = not active in a repeat; [ ] = remark or other dose. Calls follow the shape of the dose curve; as a rule, active = well fitted curve in the direction sought with a large enough effect; inconclusive = small, poorly fitted or top-dose-only effect, or another doubt; inactive = no such curve, though single readings can be large; an effect the other way counts as inactive or inconclusive. Potency is read from the fitted curve at half-maximal effect.
SMILES,A549 viability,rTrxR1 inhibitor,Mito fusion yeast,Nrf2 inh,TrxR1 substrate,IDH1 R132H inh
CCOC(=O)[C@H]1O[C@@H]1C(=O)N[C@@H](CC(C)C)C(=O)NCCC(C)C,20.6µM*,0.0%,-14.5%,9.8%,4.1%,8.4%
COc1ccccc1N(C(=O)c1snc(C(N)=O)c1N)C(C(=O)NC1CCCC1)c1ccco1 (centres undefined),-8.7%,3.5%,-2.7%,?,37.8%,-17.4%
O=C(NCc1ccc(Cl)cc1)C1CCN(S(=O)(=O)c2ccc3c(c2)CCCN3C(=O)C2CCC2)CC1,-11.6%,20.3%[57.1 µM],.,.,2.7%[57.1 µM],0.0%
CC(C)(C)c1csc(NC(=O)c2ccncc2)n1,-17.1%,22.6%[57.1 µM],-3.9%,16.4µM*,6.3%[57.1 µM],1.1%
COCCn1c(SCc2csc(-c3ccccc3)n2)nc2ccccc21,-21.9%,10.8%[57.1 µM],29.0%,20.6µM*,-3.2%,4.4%
Cc1cc(-c2nnc(SCC(=O)Nc3ccccc3)n2C)no1,3.7%,15.3%[57.1 µM],-2.4%,?,4.5%[57.1 µM],3.0%
COc1cc(OC)c2ccc(=O)oc2c1C(CCN1CCCC(C)C1)c1ccc2c(c1)OCO2 (centres undefined),16.4µM*,-6.6%,1.4%,14.2%,-9.0%,5.9%
COc1cc2nc(C#N)nc(N)c2cc1OC,.,12.7%,.,.,7.9%,.
CN(C)c1ccc(/C=C/c2ccnc3ccc(F)cc23)cc1,.,1.1%[57.1 µM],.,.,-6.5%[57.1 µM],.
COC(=O)c1ccccc1NC(=S)NC(=O)C1CCCCC1,16.2%,15.8µM*,-6.7%,9.4%,-2.9%,-7.1%
NC(CO)C(=O)NNCc1ccc(O)c(O)c1O (centres undefined),-17.7%,5.97µM*,1.5%,?,12.5%[57.1 µM],-11.7%
O=C1Nc2cc(C(=O)N3CCN(c4ccccn4)CC3)ccc2S/C1=C\c1ccccc1,-1.6%,38.1%[57.1 µM],17.4%,23.1µM*,9.4%[57.1 µM],-7.2%
Cc1cc(Nc2cccc(Cl)c2)nc2ccc(NC(=O)c3cncc(Br)c3)cc12,?,6.2%,.,18.4µM*,-7.1%,-2.6%
O=C(CN1C(=O)c2ccccc2S1(=O)=O)c1cccc(Br)c1,-1.3%,-11.0%,1.5%,-40.1%,-7.6%,0.9%
COc1ccc(Sc2ccccc2CN(C)C)cc1OC,-7.9%,19.7%[57.1 µM],-1.3%,0.5%,13.8%[57.1 µM],2.9%
Nc1ccc(N2CCN(c3ccc(Cl)c(Cl)c3)CC2)cc1,-0.7%,-18.3%,12.6µM*,?,-9.2%,2.8%
CN(Cc1ccco1)S(=O)(=O)c1nnc(NC(=O)c2ccccc2Cl)s1,-0.5%,25.1µM*!,?,?,2.3%,13.3%
Cc1cc2c(s1)c1cnn(Cc3cc(C(F)(F)F)ccc3F)c(=O)c1n2C,-0.4%,.,.,3.6%,.,.
COC(=O)CNC(=O)C1Nc2ccccc2C2C=CCC12 (centres undefined),-5.3%,8.91µM*,.,6.9%,4.2%[57.1 µM],-1.0%
Cc1ccc(S(=O)(=O)N2CCN(c3nc(-c4ccc(C)s4)nc4ccccc34)CC2)cc1,-0.1%,32.3%,.,-3.1%,6.1%,.
Cc1c(Cl)cnc(NC(=O)COC(=O)/C=C/c2ccco2)c1Cl,-14.0%,15.8µM*,11.9%,11.2%,0.4%,2.9%
O=C(Nc1cccc(-c2nc3ncccc3o2)c1)c1ccc(-c2cccc(Cl)c2Cl)o1,-6.2%,?,.,5.8µM*,11.6%,-18.0%
Cc1ccc(NC(=O)c2nc(S(=O)(=O)Cc3ccc(F)cc3)ncc2Cl)cc1C,?,2.82µM*,.,3.6%,7.7%,-6.6%
O=C(c1cccc([N+](=O)[O-])c1)N1c2ncnn2C2(CCCCC2)[C@@H]2CCCC[C@@H]21,-3.5%,10.0%,.,-1.7%,-3.7%,4.2%
CC1CC=CC2C1C(=O)N(Cc1ccccc1)C2c1ccc(-c2ccc(N(C)C)cc2)cc1F (centres undefined),10.2%,82.7%,.,?,125.5%,.
SMILES,A549 viability,rTrxR1 inhibitor,Mito fusion yeast,Nrf2 inh,TrxR1 substrate,IDH1 R132H inh
Cc1ccc(S(=O)(=O)/N=C2/NC(=O)/C(=C/c3ccc(Br)o3)S2)cc1,-9.4%,28.2µM*,8.8%,?,-7.6%,-0.7%
Cc1c(C(=O)Nc2ccc(F)cc2)nnn1-c1cccc(C(F)(F)F)c1,-15.0%,15.6%[57.1 µM],12.1%,20.6µM*,4.7%[57.1 µM],-0.1%
COc1ccc(C(=O)c2cc([N+](=O)[O-])ccc2N2CCN(C)CC2)cc1,14.6µM*,-6.5%[57.1 µM],3.6%,10.2%,-5.7%[57.1 µM],-5.6%
CNCc1ccccc1Sc1ccc(O)c(O)c1,-13.7%,31.6µM*,-1.4%,-5.7%,-10.1%,17.3%
O=C(c1ccco1)N1CCN(c2ncnc3c2[nH]c2ccc(Br)cc23)CC1,-17.1%,4.5%,4.6%,8.2µM*,9.0%,1.0%
O=C(Nc1ccc(S(=O)(=O)N(Cc2ccccc2)c2ccccc2)cc1)c1ccc(F)cc1,-8.9%,38.6%,.,23.1µM*,6.8%,-9.9%
CC1Sc2ccc(S(=O)(=O)CCC(=O)N3CCN(c4cccc(Cl)c4)CC3)cc2NC1=O (centres undefined),?,10.7%,8.3%,16.4µM*,-5.5%,-9.5%
CN(C)S(=O)(=O)c1cccc(NC(=O)COC(=O)/C=C/c2ccco2)c1,17.7%,25.1µM*,-3.3%,15.1%,-2.2%,0.5%
COc1ccc(OCC(=O)N2CCN(c3nnc(-c4ccccc4)c4ccccc34)CC2)cc1,-10.6%,11.1%[57.1 µM],2.9%,?,13.8%[57.1 µM],5.0%
Cc1ccc(/C=c2\s/c(=C(/C#N)C(=O)N3CCCC3)n(Cc3ccco3)c2=O)s1,-17.2%,25.1µM*,-3.3%,?,-15.1%,-4.7%
Nc1c(C(=O)O)ccc2c1C(=O)c1ccccc1C2=O,18.4µM*,5.6%[57.1 µM],15.2%,-3.2%,-0.8%[57.1 µM],1.4%
CCCn1c(SCc2nc(-c3ccc(OC)cc3OC)no2)nnc1-c1ccc(Cl)cc1,-4.0%,11.8%,.,?,-5.4%,5.4%
COc1cccc(NC(=O)c2nc(S(C)(=O)=O)ncc2Cl)c1,?,8.91µM*,-34.0%,-20.1%,5.8%,0.4%
Cc1ccc(NC(=O)c2oc3ccc4c(c3c2C)C(=O)CC(C)(C)O4)c(C)c1,7.4%,6.5%,.,?,3.0%,-7.1%

# High-throughput results: PubChem BioAssay, National Center for Advancing Translational Sciences (NCATS)
